From PubChem BioAssay AID504834 (National Center for Advancing Translational Sciences (NCATS), 2011)
Hit rate of the full screen: of about 320,000 compounds, about 22,000 (6.9%) were called active. Not shown: some 27% with an inconclusive outcome. The sample holds actives, similar compounds and a random draw of the others, so the mix is not that of the screen. Unmarked numbers belong to inactive results. Calls come from the whole dose curve; as a rule, active = well fitted inhibition curve with a large enough effect; inconclusive = small, poorly fitted or top-dose-only effect, or another doubt; inactive = no such curve, though single readings can be large or run the other way.

Assay: Primary qHTS for delayed death inhibitors of the malarial parasite plastid, 96 hour incubation
Settings: P. falciparum luciferase reporter growth; series mostly up to 28.7 µM; activity change, negative = inhibition: at the top concentration
How it was run: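 Cell-based qHTS: luciferase-tagged P. falciparum in erythrocytes (2% hematocrit, 0.05% parasitemia final) incubated with compounds for 96 hours, 37 C, 5% CO2; luciferase detection reagent then added and luminescence measured.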
% is set by controls: 0 for no effect and ±100 for the full control effect; potency is the fitted concentration of half-maximal effect.

| SMILES | activity change, negative = inhibition [%] | Potency |
| --- | --- | --- |
| CCOC(=O)C(C)Sc1nc2ccccc2c(=O)n1CC1CCCCC1 (stereo not drawn) |  | 11.7 µM (active) |
| Cc1oc(-c2ccccc2Cl)[n+]([O-])c1C | 6.5 |  |
| COc1ccc(CCN=C2SCC(=O)N2C)cc1OC | 128 |  |
| C=CCn1c(SCn2nnc3ccccc3c2=O)nnc1-c1ccc(Cl)cc1 |  | 11.7 µM (active) |
| COc1ccc(Cl)cc1C(=O)NCc1cn(C)nc1C | 24.3 |  |
| Cc1ccccc1CSCCNC(=O)c1ccc(Cl)c(S(=O)(=O)N2CCOCC2)c1 |  | 13.1 µM (active) |
| COc1ccc(-c2ocnc2C(=O)Nc2ccc3c(c2)CCC3)cc1 | 13 |  |
| Nc1nc(NCC(=O)O)nc(N2CCCCCC2)c1[N+](=O)[O-] | 20.6 |  |
| Cc1c2cnn(-c3ccccc3)c(=O)c2c(C)n1CCCC(=O)N1CCN(C)CC1 |  | 13.1 µM (active) |
| O=C(CN1CCCCCC1)Nc1ccc(Cl)cc1F | 39.2 |  |
| COC(=O)c1ccc(NC(=O)CSc2nnc(C3CC3)n2C)cc1 | 14.4 |  |
| O=C1c2oc3ccc(Br)cc3c(=O)c2C(c2cccc(F)c2)N1CCO (stereo not drawn) | 61.8 |  |
| Cc1ccc(S(=O)(=O)N(C)CC(=O)NCCc2c[nH]c3ccccc23)cc1 | -12.8 |  |
| CC/C(=N\NC(=O)c1c(C)nc2ccccn12)c1ccc(Cl)cc1 | -7.35 |  |
| CC(=O)c1cc(CN2CCC(n3nccc3NC(=O)c3ccccc3Cl)CC2)cs1 | 23 |  |
| CC(C)=NN1C(=O)c2ccccc2NC1(C)C | 13.6 |  |
| CCOC(=O)c1ccccc1NC(=O)COC(=O)CCC(=O)N1CCOCC1 | -0.129 |  |
| COc1cccc(C(C(=O)NC2CCCC2)N(C(=O)c2ccco2)c2cccc(C(C)=O)c2)c1OC (stereo not drawn) | -24.7 |  |
| Cc1nnc(NC(=O)/C=C/c2ccco2)s1 | 5.24 |  |
| Cc1cccc([C@H](C)c2cnc[nH]2)c1C |  | 4.26 µM (active) |
| Cc1cc(C(=O)OCC(=O)Nc2nccs2)c2ccccc2n1 | 20.5 |  |
| O=C(Nc1ccncc1)c1ccc(Cl)c([N+](=O)[O-])c1 | 22.6 |  |
| O=C(N/N=C/c1cc2c(cc1Br)OCO2)C1COc2ccccc2O1 (stereo not drawn) |  | 7.38 µM (active) |
| CC(=O)Nc1nc2ccccc2n1Cc1ccc(C)cc1 | 67.4 |  |
| Nc1ccc(C(=O)NCc2ccccc2)cc1 | 52.7 |  |
| CNC(=O)c1ccsc1NC(=O)c1ccc(S(=O)(=O)N2CCc3ccccc32)cc1 |  | 11.7 µM (active) |

| SMILES | activity change, negative = inhibition [%] | Potency |
| --- | --- | --- |
| Cc1ccn2c(=O)c(NC(=O)c3cccc4ccccc34)c(C)nc2c1 | -9.77 |  |
| O=C(Nc1cccc(Cl)c1Cl)c1ccccc1NC(=O)C1CC=CCC1C(=O)O (stereo not drawn) |  | 14.7 µM (active) |
| C/C(=N\NC(=S)NC(C)C)c1ccc(C(C)(C)C)cc1 |  | 3.7 µM (active) |
| O=C(Nc1ccc(Cl)cc1)N1CCc2[nH]c3ccccc3c2C1 |  | inactive |
| COc1ccccc1C(=O)N(Cc1ccc(C)o1)C1CCS(=O)(=O)C1 (stereo not drawn) | 86.4 |  |
| O=C(NC1CCCCC1)c1ccc(-c2ccc(Cl)cc2)o1 | 131 |  |
| CC(C)OCC(O)CN1CCN(C(c2ccccc2)c2ccccc2)CC1 (stereo not drawn) | -7.62 |  |
| CC1CCCCC1NC(=O)/C(C#N)=C/C=C/c1ccccc1[N+](=O)[O-] (stereo not drawn) |  | 11.7 µM (active) |
| COc1ccccc1C(=O)NC(CCSC)C(=O)N1CCN(C(C)=O)CC1 (stereo not drawn) | 31.3 |  |
| CN1CCN(CC(=O)Nc2cccc([N+](=O)[O-])c2)CC1 | -26 |  |
| COc1ccc(N2CCN(S(=O)(=O)c3cc(Br)cnc3N)CC2)cc1 | 1.5 |  |
| CC(C)=CCCC(C)CN1CCC(n2nccc2NC(=O)c2ccccc2)CC1 (stereo not drawn) |  | 14.7 µM (active) |
| COc1ccccc1OCCOc1ccc(/C=C2\C(=N)N3N=C(C)SC3=NC2=O)cc1 | 21.5 |  |
| CCc1ccccc1NC(=O)CCOc1ccccc1 | -7.11 |  |
| CCn1cc(C(=O)NCc2ccc3c(c2)OCO3)c2cc(OC)c(OC)cc2c1=O | 12 |  |
| O=C1CCCCN1CCCC(=O)N1CCCC(Nc2ccc(F)cc2)C1 (stereo not drawn) | 1.89 |  |
| CC(C)CCN1CCN(Cc2ccc(C(F)(F)F)cc2)CC1CCO (stereo not drawn) | -3.68 |  |
| COc1ccc(/C=C/C(=O)N2CCCC2)cc1OC | 0 |  |
| CCOCCCNC(=O)c1cc2c(=O)n3ccccc3nc2s1 |  | 10.4 µM (active) |
| O=C(Nc1ccc(F)cc1)c1ccc(S(=O)(=O)NCc2cccnc2)cc1 | 6.72 |  |
| COC(=O)COc1ccc2c(c1C)O/C(=C\c1ccco1)C2=O | 86.9 |  |
| O=C(COC(=O)c1ncc(Cl)c(Cl)c1Cl)NC1CCS(=O)(=O)C1 (stereo not drawn) | 2.18 |  |
| COC(=O)C1CCCCN1C(=O)c1ccc(OC2CCN(C(C)=O)CC2)c(OC)c1 (stereo not drawn) |  | 11.7 µM (active) |
| CCC(CC)c1nnc(NC(=O)/C=C/c2ccco2)s1 | -13.8 |  |
| Cc1cc(C)cc(N(CC(=O)NC2CCCC2)C(=O)CCC(=O)Nc2cc(C)on2)c1 | -13.5 |  |
| CCOC(=O)C(C)n1cnc2c(nnn2-c2ccc(F)cc2)c1=O (stereo not drawn) | 79.2 |  |

| SMILES | activity change, negative = inhibition [%] | Potency |
| --- | --- | --- |
| CN1CCN(S(=O)(=O)c2cccc(C(=O)Nc3cccc(S(N)(=O)=O)c3)c2)CC1 | 27.2 |  |
| Cc1ccc(S(=O)(=O)N(CC(O)CN2C(=O)NC(C)(C)C2=O)c2cccc([N+](=O)[O-])c2)cc1 (stereo not drawn) | 3.55 |  |
| NS(=O)(=O)c1ccc(NC(=O)/C=C/c2ccccc2Cl)cc1 |  | 10.4 µM (active) |
| CCCCN(C(=O)c1ccc(S(=O)(=O)N2CCOCC2)cc1)C1CCS(=O)(=O)C1 (stereo not drawn) | 22 |  |
| Cc1cccc(C)c1NC(=O)CS(=O)CC(=O)N1CCN(c2ccccc2)CC1 (stereo not drawn) | 36.4 |  |
| Cc1ccc(S(=O)(=O)N[C@@H](Cc2ccccc2)C(=O)N2CCC(C(=O)N[C@H](C(=O)O)C(C)O)CC2)cc1 (stereo partly drawn) | 4.81 |  |
| Cn1c(=O)[nH]c(=O)c2c1nc(CN1CCN(c3ccccc3F)CC1)n2CCc1ccccc1 | -25.9 |  |
| COc1ccc(OC)c(C(O)c2nc3ccccc3n2C)c1 (stereo not drawn) | -5.13 |  |
| CCOc1ccc(NC(=S)N2CCC(N(C)CC3CCCO3)CC2)cc1 (stereo not drawn) |  | 11.7 µM (active) |
| COc1ccc(N(C(=O)CNC(=O)c2ccco2)C(C(=O)NCC2CCCO2)c2ccccc2)cc1Cl (stereo not drawn) | 8.89 |  |
| COc1ccccc1Cn1c(CO)nc2ccccc21 | 1.92 |  |
| O=C(Nc1cccnc1Cl)c1cc(-c2ccccc2O)on1 | 9.57 |  |
| CCN(C(=O)CSc1nnc(-c2ccc(OC(F)F)cc2)n1N)C1CCS(=O)(=O)C1 (stereo not drawn) | 7.28 |  |
| CCN(C(=O)Cc1c(C(=O)O)n(CC)c2ccccc12)c1ccccc1C | 41.7 |  |
| Cc1cc(C)cc(NC(=O)N(C)Cc2ccccc2)c1 | -14.3 |  |
| O=C(CSC(=S)N1CCOCC1)c1cc(Br)cc(Br)c1O | 26.6 |  |
| O=C(c1ccccc1F)N1CCN(S(=O)(=O)c2ccc(Br)cc2)CC1 | -20 |  |
| Cc1cccc([C@@H]2[C@@H]3C(=O)N(C)C(=O)[C@@H]3[C@@H]3C(=O)Nc4ccccc4C(=O)N23)c1 | 35.7 |  |
| CC(C)(C)NC(=O)CSc1nnc(NC(=O)CCc2ccccc2)s1 | 52.7 |  |
| Cc1ccccc1NC(=O)C(C)OC(=O)CCC(=O)N(CC(C)C)c1c(N)n(CC(C)C)c(=O)[nH]c1=O (stereo not drawn) | 4.86 |  |
| CCOc1ccc(S(=O)(=O)NCCC(=O)NCC2CCCO2)cc1 (stereo not drawn) | 24 |  |
| O=C(CCC1CCCC1)N=C1SC2CS(=O)(=O)CC2N1Cc1ccccc1 (stereo not drawn) | 37.1 |  |
| CN(C)c1cccc(C(=O)N2CCC(n3nccc3NC(=O)C3CCOC3)CC2)c1 (stereo not drawn) | 16.6 |  |
| COc1ccc(-n2nc(C(=O)Nc3cc(OC)c(OC)c(OC)c3)c3ccccc3c2=O)c(OC)c1 |  | 8.28 µM (active) |
| Nc1cccc(-c2cc(-c3ccccc3)nc(-c3cccc(N)c3)n2)c1 |  | 10.4 µM (active) |
| CS(=O)(=O)N1CCc2cc(C(=O)Nc3ccccc3Br)ccc21 | 36.8 |  |

| SMILES | activity change, negative = inhibition [%] | Potency |
| --- | --- | --- |
| CCN(CC)C(=O)C(=O)c1cn(CC(=O)NCc2ccc3c(c2)OCO3)c2ccccc12 | 30.1 |  |
| O=C(COc1nsnc1N1CCOCC1)Nc1ccccc1Cl | 0.158 |  |
| CNS(=O)(=O)c1cccc(C(=O)OCC(=O)N2c3ccccc3NC(=O)C2(C)C)c1 | -26.3 |  |
| CCCNS(=O)(=O)c1ccc2c(c1)CCCN2C(C)=O | 94.1 |  |
| COc1ccc(OC)c(CN2CCN(C(=O)CNC(=O)c3cc(C)cc(C)c3)CC2)c1 | 48.5 |  |
| O=C(Nc1nnc(Cc2ccc(Cl)cc2)s1)c1ccncc1 | 9.34 |  |
| O=C(Nc1ccc(N2CCCC2=O)cc1)c1cncc(Br)c1 | 1.63 |  |
| CCN(CC(=O)Nc1c(F)cccc1F)C(=O)c1ccc(-c2ccccc2)cc1 | 48.3 |  |
| O=C(COC(=O)Cc1ccccc1F)NNC(=O)c1ccc(Cl)cc1 | 59.7 |  |
| N#CCSc1nc2ccc(N3CCOCC3)cc2c(=O)n1CCc1ccccc1 |  | 13.1 µM (active) |
| O=C(NNC(=O)c1ccco1)Nc1ccccc1 | 0.862 |  |
| Cn1sc(NC(=O)c2ccccc2)nc1=O | 20 |  |
| CCOC(=O)N1CCN(CC(=O)Nc2ccc(F)cc2)CC1 | 232 |  |
| COC(=O)c1sc(SC)c(S(=O)(=O)C(C)C)c1N/N=C(\C#N)S(=O)(=O)c1ccccn1 | 1.2 |  |
| Cn1c(NC(=O)c2ccccc2)nc2ccccc21 | -49.6 |  |
| CC(Sc1nnc(-c2cccs2)n1C1CC1)C(=O)NCC1CCCO1 (stereo not drawn) | 24.7 |  |
| Cc1cc(C)c(S(=O)(=O)n2cc(C(C)C(N)C(=O)O)c3ccccc32)c(C)c1 (stereo not drawn) | 10.6 |  |
| Cc1noc(C)c1C(=O)OCC(=O)/C=C1\N(C)c2ccccc2C1(C)C | -15.2 |  |
| COc1ccc(/C=C/C(=O)Nc2ccc3c(c2)OCCO3)cc1OC | -3.91 |  |
| Cc1ccc(S(=O)(=O)NCC(=O)N(CC(=O)NCC2CCCO2)c2cccc(F)c2)cc1 (stereo not drawn) | 38.5 |  |
| CC1CCC(NC(=O)C2c3ccccc3C(=O)N2Cc2ccc3c(c2)OCO3)CC1 (stereo not drawn) | 56.1 |  |
| CCOc1cc(/C=N/NC(=O)c2ccc(CSc3nncn3C)cc2)ccc1OCC(=O)N1CCOCC1 |  | 11.7 µM (active) |
| O=C1COc2ccc(S(=O)(=O)Nc3ccc(OC(F)(F)F)cc3)cc2N1 | 61.4 |  |
| C[C@@]12C(=O)N(c3cccc(Br)c3)C(=O)N1[C@H](c1ccc(Cl)cc1)[C@@H]1C(=O)N(C3CCCCC3)C(=O)[C@@H]12 |  | 16.5 µM (active) |
| COc1nnc(-c2ccc(C)c(S(=O)(=O)N(C)C)c2)c2ccccc12 | 0 |  |
